Source: PubChem BioAssay (National Center for Advancing Translational Sciences (NCATS))
Rows were chosen to be rich in hits. Some 3.9% of all compounds tested hit in one or more screens of this group.
TGFb inhibitor: qHTS for Inhibitors of TGF-b. HepG2 CAGA-GFP TGF-b/SMAD3 reporter, GFP fluorescence, 18 h; TGF-beta stimulated, 500 pg/mL final. Potency, µM (series often up to 46.1 µM), actives largely listed as inhibitors. 410,000 tested, 1.2% active; further: nearly all actives have a fitted effect of over 65% in size
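Inhibition was scored as loss of TGF-beta-induced (500 pg/mL final, 18 hours, 37 degrees C) GFP in HEPG2 cells carrying a CAGA-GFP reporter, in DMEM with 1% FBS. Well GFP was summed per cell; Activity was normalised to unstimulated and stimulated DMSO wells, then concentration-response fitting.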
ATXN2 expr inh: Primary qHTS for Inhibitors of ATXN expression. HEK-293 ATXN2-luciferase reporter, luminescence, 24 h. Potency, µM (top dose mostly 57 µM), usual class: inhibitors. 360,000 tested, 0.72% active; further: nearly all actives have a fitted effect of over 55% in size
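ATXN2-luciferase reporter cells (luciferase flanked by upstream and downstream ATXN2 gene portions) were treated 24 h at 37 °C with compounds at up to 57 uM. SteadyGlo luminescence gave expression; GF-AFC fluorescence gave viability.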
ATXN viability: Viability Counterscreen for Primary qHTS for Inhibitors of ATXN expression; S2 cells (HEK-293 line with an ATXN2-luciferase reporter) viability, CellTiter-Fluor protease fluorescence, 24 h; Potency, µM (titrated, usually from 56.7 µM), usual class: cytotoxic; 400,000 tested, 0.49% active; AID 651635, 2014; further: nearly all actives have a fitted effect of over 40% in size
HT1080 IDH1KD tx: qHTS for induction of synthetic lethality in tumor cells producing 2HG: qHTS for the HT-1080-IDH1KD cell line | HT-1080 IDH1 knockdown viability, ATP luminescence, 48 h | Potency, µM (top dose mostly 46.1 µM), most hits filed as cytotoxic | 360,000 tested, 2% active | AID 686971, 2013
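CellTiter-Glo luminescence after 48 h compound exposure at 37 degrees C of IDH1-knockdown HT-1080 cells in 5% FBS RPMI. %Activity scaled between DMSO wells and cell-free media wells, with curves fitted and assigned curve classes.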
HT1080-NT tox: qHTS for induction of synthetic lethality in tumor cells producing 2HG: qHTS for the HT-1080-NT fibrosarcoma cell line. HT-1080-NT fibrosarcoma viability, CellTiter-Glo ATP luminescence, 48 h. Potency, µM (series often up to 46.1 µM), usual class: cytotoxic. 360,000 tested, 1.6% active;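 further: NT is the 2HG producing partner of a matched IDH1 knockdown line; nearly all actives have a fitted effect of over 55% in size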
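Compounds were tested in concentration-response format on HT-1080-NT cells for 48 hours at 37 degrees C. Cell viability came from CellTiter-Glo luminescence; curves were classified by r2, response magnitude and activity.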
HepG2 tox: qHTS for Inhibitors of TGF-b: Cytotox Counterscreen | HepG2 CAGA-GFP viability, ATP luminescence, 18 h | Potency, µM (series often up to 46.1 µM), actives largely listed as cytotoxic | 410,000 tested, 0.76% active | AID 588856, 2011
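CellTiter-Glo luminescence gave cytotoxicity after 18 hours at 37 degrees C. The cells were HepG2 CAGA-GFP in 1% FBS DMEM, stimulated with 500 pg/mL TGF-beta after compound addition. %Activity was normalised to no-cell wells (complete cell-killing) and DMSO (no toxicity), and curves were fitted and classified.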
Large screens that a line does not name were inactive; ! = not active in a repeat. The call rests on the fitted dose curve; in most records, active means well fitted curve in the direction sought with a large enough effect; inconclusive means small, poorly fitted or top-dose-only effect, or another doubt; inactive means no such curve, though single readings can be large; an effect the other way counts as inactive or inconclusive.

Cc1c2ccccc2nc2c(F)c(NCCO)c(F)c(F)c12	none
CCOc1ccccc1CNCc1cccn1-c1nnc(N2CCN(c3ccccc3)CC2)s1	TGFb inhibitor inconclusive, ATXN2 expr inh 17.8µM, ATXN viability inconclusive (no result: HT1080 IDH1KD tx, HT1080-NT tox)
COc1ccc(-n2c(C)cc(/C=N/Nc3nnc(C)n3N)c2C)cc1	TGFb inhibitor 3.5µM, ATXN viability inconclusive, HT1080 IDH1KD tx inconclusive, HepG2 tox 5µM
COC(=O)c1ccccc1NC(=O)c1ncoc1-c1ccco1	none (no result: HT1080 IDH1KD tx, HT1080-NT tox)
COC(=O)C1CCCCN1Cc1ccc2c(c1)CN(C(=O)c1ccc(F)cc1)CCO2 (configuration not stated)	none (no result: TGFb inhibitor, ATXN2 expr inh, HT1080 IDH1KD tx, HT1080-NT tox, HepG2 tox)
COc1ccc(C2CC(c3ccc4ccccc4c3)=NN2C(=O)CNC2CCCCC2)cc1 (configuration not stated)	TGFb inhibitor inconclusive, HT1080 IDH1KD tx inconclusive, HT1080-NT tox 23µM, HepG2 tox 13µM (no result: ATXN2 expr inh, ATXN viability)
Cc1ccc(-c2nc3ccccc3s2)cc1S(=O)(=O)N1CCCC1	TGFb inhibitor inconclusive, HT1080 IDH1KD tx 10µM
CCc1ccccc1NC(=O)c1ccc([N+](=O)[O-])s1	TGFb inhibitor 11µM, ATXN2 expr inh inconclusive, HT1080 IDH1KD tx inconclusive, HT1080-NT tox inconclusive, HepG2 tox 11µM
CC(C)c1c(C(=O)NCc2cccnc2)cnn1-c1nccc(-c2cccs2)n1	none (no result: TGFb inhibitor, ATXN2 expr inh, HT1080 IDH1KD tx, HT1080-NT tox, HepG2 tox)
OC(c1ccc(-c2ccccc2)cc1)c1ncc(-c2ccc(C(F)(F)F)cc2)[nH]1 (configuration not stated)	TGFb inhibitor inconclusive, ATXN2 expr inh inconclusive, ATXN viability inconclusive, HT1080 IDH1KD tx inconclusive, HT1080-NT tox inconclusive
CCS(=O)(=O)c1cccc(-c2cc(C(=O)NC3CCN(C)CC3)c(C)c3[nH]c4ncc(C)cc4c23)c1	ATXN2 expr inh 1.9µM (no result: TGFb inhibitor, ATXN viability, HT1080 IDH1KD tx, HT1080-NT tox, HepG2 tox)
O=c1c(=O)n(-c2ccc(F)c(F)c2)ccn1Cc1ccc(F)cc1Cl	none (no result: ATXN2 expr inh, ATXN viability, HT1080 IDH1KD tx, HT1080-NT tox)
CCOC(=O)Oc1ccc(CCNC(=O)[C@H](CCSC)NC(C)=O)cc1OC(=O)OCC	none (no result: TGFb inhibitor, HT1080 IDH1KD tx, HT1080-NT tox, HepG2 tox)
Cc1cccc(N=C2NN=C(c3c(C)[nH]c4ccccc34)CS2)c1	ATXN2 expr inh 28.2µM, ATXN viability inconclusive, HT1080 IDH1KD tx 18.4µM, HT1080-NT tox inconclusive
CC(C)Oc1ccc(C(CCN)C2CCCCC2)cc1 (configuration not stated)	TGFb inhibitor inconclusive, ATXN2 expr inh inconclusive, HT1080 IDH1KD tx 15µM, HT1080-NT tox 15µM, HepG2 tox 11µM (no result: ATXN viability)
CCOC(=O)[C@H]1O[C@H]1C(=O)N[C@@H](CC(C)C)C(=O)NCCC(C)C	none (no result: TGFb inhibitor, ATXN viability, HT1080 IDH1KD tx, HT1080-NT tox, HepG2 tox)
CC(=O)N1CCN(c2ccc(OCc3nn(C)c(C)c3-c3cccc4c(CCCOc5cc(C)c(Cl)c(C)c5)c(C(=O)O)n(Cc5cccnc5)c34)cc2)CC1	none (no result: TGFb inhibitor, ATXN viability, HT1080 IDH1KD tx, HT1080-NT tox, HepG2 tox)
CC1CCN(c2nc3ccc(C(=O)O)cc3s2)CC1	ATXN2 expr inh 2.24µM
COc1ccccc1CN1CCC2(CCC(CNC(=O)c3ccccc3N(C)C)O2)CC1 (configuration not stated)	none (no result: TGFb inhibitor, ATXN2 expr inh, HT1080 IDH1KD tx, HT1080-NT tox, HepG2 tox)
COc1ccc(/C=C2/Sc3ccc(C(=O)NCCN4CCCCCC4)cc3NC2=O)cc1	TGFb inhibitor 25µM, ATXN viability 28µM, HepG2 tox 13µM (no result: ATXN2 expr inh)
CCOc1ccccc1N1CCN(c2ncnc3scc(-c4ccc(OC)cc4)c23)CC1	TGFb inhibitor inconclusive, ATXN2 expr inh inconclusive, HT1080 IDH1KD tx inconclusive, HT1080-NT tox inconclusive
C[C@@H]1CN([C@H](C)CO)C(=O)c2c(c3ccccc3n2C)-c2ccccc2CO[C@H]1CN(C)Cc1cccc(C(=O)O)c1	none
CC(=O)c1ccc(NS(=O)(=O)c2cc3c(cc2C)N(C)CCO3)cc1	HT1080 IDH1KD tx 16.4µM, HT1080-NT tox inconclusive
